Measured values published in PubChem BioAssay (EPA / NIEHS).
Active and inactive are the calls of the source. The calls were made as follows: active = hit-call score of the fitted dose curve at least 0.9, where 1 is the maximum; inactive = score below 0.9.

read-out: Potassium channel subfamily K member 1 (KCNK1), KCNK1 (gene 3775); experiment: LTEA_HepaRG_KCNK1: Life Technologies and Expression Analysis (LTEA) Assay for Potassium channel subfamily K member 1 (KCNK1) using HepaRG (AID 2283511); details: mRNA level, 48 h; actives raise or lower the signal
Description: LTEA_HepaRG is a cell based, multiplexed-readout assay that uses HepaRG, a human liver cell line, with measurements taken at 48 hours after chemical dosing on a 96-well plate.LTEA_HepaRG_KCNK1 is one of 102 assay component(s) measured in the LTEA HepaRG cell culture assay. It is a marker of Hyperplasia.Data from the assay component LTEA_HepaRG_KCNK1 was analyzed into 1 endpoint. This assay endpoint, LTEA_HepaRG_KCNK1, was analyzed with bidirectional fitting relative to DMSO as the negative control and baseline of activity. Using a type of inducible reporter, measures of mRNA induction for gain or loss-of-signal activity can be used to understand regulation of transcription factor activity. To generalize the intended target to other relatable targets, this assay endpoint is annotated to the ion channel intended target family, where the subfamily is potassium channel.
A total of 1060 chemcials from the ToxCast library were tested in eight-point concentration-response experiments. Cell culture and cytotoxicity assays were conducted at Thermo Fisher Scientific's Custom Services facility (Madison, WI). A single lot of human HepaRG cells (Thermo Fisher Scientific, Frederick, MD) was used for the cell culture experiments. 96-well format collagen type I coated plates of human HepaRG cells were prepared using established methods. Briefly, cryopreserved HepaRG cells were thawed, plated at a density of approximately 100,000 cells/well in HepaRG Thaw, Plate, and General Purpose media (HPRG770, Thermo Fisher Scientific), and incubated for 48 hours. 0.5% DMSO was selected as vehicle control to balance the requisite need of DMSO in HepaRG cultures to maintain differentiation (for example, baseline metabolism, proportions of hepatocytes vs. cholangiocytes), while enabling further hepatic receptor pathway activation (for example, PXR and CAR) in response to chemical exposure. 48 hours after plating, the culture medium was replaced with HepaRG Serum-Free Incudtion Media. Cells were exposed to each test chemical in duplicate and maintained in CO2 incubators for another 48 hours. Chemical plates were thawed to room temperature and 200x concentrations of treatment groups were prepared. 8-point conentration-reponse curves were made with the highest exposure at 100 uM, followed by half-log dilutions, all in 0.5% DMSO. Each test plate contained variouse controls, induction positive controls (1mM phenobarbital), cytotoxicity positive controls ([…] aflatoxin B1), vehicle controls (0.5% DMSO), and total lysis controls (0.5% DMSO). Cell morphology images were taken using an Essen IncuCyte FLR automated microscope, with six 96-well plates imaged in about 24 minutes. Images were captured and exported and JPEG files. Spent culture media was transfered to black-well plates for the LDH assay, and remaining media was sorted at -80 C for later use. Cells were treated with RLT buffer and frozen until shipped for gene expression analysis. Total RNA was isolated from the cell suspension in 75 uL of Buffer RLT (Qiagen, Germantown, MD 20874) by Quintiles/Expression Analysis (Durham, NC) using a custom isolation procedure. Total RNA from each plate well was transferred to a preamplification plate. Fluidigm's 96.96 Dynamic ArrayTM (Fluidigm, Amsterdam, the Netherlands) technology was used for gene expression analyses by quantitative reverse transcription polymerase chain reaction (qRT-PCR, performed by Quintiles/Expression Analysis, Durham, NC)89. Standard TaqManTM Assays (Applied Biosystems/ThermoFisher Scientific, Foster City, CA) were used to assess the expression of 93 genes selected based on their selectivity and sensitivity to important hepatic receptors known to be modulated by environmental chemicals; importance in human hepatocyte functionality; and hepatotoxicity. […]

SMILES | outcome
CC(C)O.CC(C)O.OCCN(CCO)CCO.OCCN(CCO)CCO.[Ti] | inactive
COc1ccccc1N | inactive
CC(C)(C)c1ccccc1O | inactive
O=C(N[C@H]1CN2CCC1CC2)c1ccc2c(c1)OCCO2 | inactive
Oc1c(Cl)cc(Cl)cc1Cl | inactive
N#Cc1cccnc1 | inactive
Clc1cccc(Cl)c1Cl | inactive
OCCN(CCO)CCO | inactive
CCCCCCCCCCCCc1cccc(S(=O)(=O)O)c1 | inactive
Oc1cc(Cl)c(Cl)cc1Cl | inactive
Cc1cc(C)cc(C)c1 | inactive
Clc1cccc(Cl)c1 | inactive
O=C(O)C1(c2ccc3c(c2)OC[C@H](Cc2ccc(-c4ccccc4)cc2)[C@H]3O)CCCC1 | inactive
CN(C)C(=S)S | inactive
